Source: article PMC7862700, “An all-to-all approach to the identification of sequence-specific readers for epigenetic DNA modifications on cytosine”

What was measured:
Experiment in all cases: DAPPL (digital affinity profiling via proximity ligation, sequencing); 10 mM Tris-HCl pH 7.5, 50 mM NaCl, 1 mM DTT, 4% glycerol, room temperature, 30 min; GST-TFs on glutathione beads, 16-mer random dsDNA library, 0.1% formaldehyde crosslink after washing; high values mean tight binding
[1] = biological target: T1, FEV (Homo sapiens, UniProt Q99581 1-238); conditions: protein: recombinant; tags: N-terminal GST; dsDNA, one strand shown
T1 sequence: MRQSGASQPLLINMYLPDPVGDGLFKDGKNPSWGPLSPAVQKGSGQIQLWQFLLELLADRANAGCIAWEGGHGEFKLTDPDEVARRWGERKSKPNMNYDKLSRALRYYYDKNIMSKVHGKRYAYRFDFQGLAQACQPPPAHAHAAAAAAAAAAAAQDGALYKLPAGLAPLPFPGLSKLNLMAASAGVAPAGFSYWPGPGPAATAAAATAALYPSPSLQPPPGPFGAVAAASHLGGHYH
Method in brief: (§1)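 After expression in yeast as GST fusions, human transcription factors were bound to glutathione beads, DNA-barcoded and mixed with a tag-only sample. The pools were incubated with 200 nmole of a 16-mer random double-stranded DNA library in Tris/NaCl/DTT/glycerol buffer (30 min, room temperature), washed and crosslinked with 0.1% formaldehyde. Proximity ligation with BsaI/T4 ligase ran for 1 h at 37 °C, before PCR amplification and sequencing on an Illumina NextSeq500. Binding signal is a hexamer's read frequency for a factor divided by its frequency for the tag-only sample.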

[2] = biological target: ETV5 (Homo sapiens, UniProt P41161 1-510); conditions: protein: recombinant; tags: N-terminal GST; dsDNA, one strand shown
ETV5, sequence (P41161 whole entry): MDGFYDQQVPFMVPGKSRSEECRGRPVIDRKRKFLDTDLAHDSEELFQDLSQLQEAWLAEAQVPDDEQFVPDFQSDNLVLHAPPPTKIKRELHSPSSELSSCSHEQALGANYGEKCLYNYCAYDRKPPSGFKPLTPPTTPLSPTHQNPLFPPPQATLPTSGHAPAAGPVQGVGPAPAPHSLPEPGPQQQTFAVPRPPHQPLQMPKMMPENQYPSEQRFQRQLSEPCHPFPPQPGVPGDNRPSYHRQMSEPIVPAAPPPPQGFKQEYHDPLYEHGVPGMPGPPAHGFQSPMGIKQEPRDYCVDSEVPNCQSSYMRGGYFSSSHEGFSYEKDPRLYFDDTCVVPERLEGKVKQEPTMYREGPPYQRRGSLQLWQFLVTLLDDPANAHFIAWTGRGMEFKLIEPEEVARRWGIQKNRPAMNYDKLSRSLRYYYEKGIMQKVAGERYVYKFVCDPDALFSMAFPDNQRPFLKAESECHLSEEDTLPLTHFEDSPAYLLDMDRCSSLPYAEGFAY
Method in brief: as §1

[3] = biological target: HSF1 (Homo sapiens, UniProt Q00613 1-529); conditions: protein: recombinant; tags: N-terminal GST; chain copies: 3; dsDNA, one strand shown
HSF1, sequence (Q00613 whole entry): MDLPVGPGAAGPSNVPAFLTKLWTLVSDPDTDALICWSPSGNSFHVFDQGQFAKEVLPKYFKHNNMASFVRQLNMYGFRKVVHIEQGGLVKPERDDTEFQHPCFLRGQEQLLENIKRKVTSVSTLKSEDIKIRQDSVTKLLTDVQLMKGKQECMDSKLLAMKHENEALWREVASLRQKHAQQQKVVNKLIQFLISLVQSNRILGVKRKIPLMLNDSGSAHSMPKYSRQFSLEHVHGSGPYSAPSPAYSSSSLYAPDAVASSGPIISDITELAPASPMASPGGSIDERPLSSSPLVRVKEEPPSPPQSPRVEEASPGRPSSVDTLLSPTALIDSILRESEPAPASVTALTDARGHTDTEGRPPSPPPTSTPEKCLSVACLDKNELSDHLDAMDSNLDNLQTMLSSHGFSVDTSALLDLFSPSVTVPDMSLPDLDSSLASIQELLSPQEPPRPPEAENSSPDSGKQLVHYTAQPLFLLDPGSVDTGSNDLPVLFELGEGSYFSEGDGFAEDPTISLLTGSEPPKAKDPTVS
Method in brief: as §1

[4] = biological target: T2, SPIC (Homo sapiens, UniProt Q8N5J4 1-248); conditions: protein: recombinant; tags: N-terminal GST; dsDNA, one strand shown
T2 sequence: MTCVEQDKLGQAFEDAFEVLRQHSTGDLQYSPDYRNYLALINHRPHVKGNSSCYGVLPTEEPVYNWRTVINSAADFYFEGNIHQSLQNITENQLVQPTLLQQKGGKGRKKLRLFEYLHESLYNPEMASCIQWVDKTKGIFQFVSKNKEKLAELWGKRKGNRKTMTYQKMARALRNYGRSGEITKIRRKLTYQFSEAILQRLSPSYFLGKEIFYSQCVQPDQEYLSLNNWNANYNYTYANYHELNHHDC
Method in brief: as §1

[5] = biological target: ELF4 (Homo sapiens, UniProt Q99607 1-663); conditions: protein: recombinant; tags: N-terminal GST; dsDNA, one strand shown
ELF4, sequence (Q99607 whole entry): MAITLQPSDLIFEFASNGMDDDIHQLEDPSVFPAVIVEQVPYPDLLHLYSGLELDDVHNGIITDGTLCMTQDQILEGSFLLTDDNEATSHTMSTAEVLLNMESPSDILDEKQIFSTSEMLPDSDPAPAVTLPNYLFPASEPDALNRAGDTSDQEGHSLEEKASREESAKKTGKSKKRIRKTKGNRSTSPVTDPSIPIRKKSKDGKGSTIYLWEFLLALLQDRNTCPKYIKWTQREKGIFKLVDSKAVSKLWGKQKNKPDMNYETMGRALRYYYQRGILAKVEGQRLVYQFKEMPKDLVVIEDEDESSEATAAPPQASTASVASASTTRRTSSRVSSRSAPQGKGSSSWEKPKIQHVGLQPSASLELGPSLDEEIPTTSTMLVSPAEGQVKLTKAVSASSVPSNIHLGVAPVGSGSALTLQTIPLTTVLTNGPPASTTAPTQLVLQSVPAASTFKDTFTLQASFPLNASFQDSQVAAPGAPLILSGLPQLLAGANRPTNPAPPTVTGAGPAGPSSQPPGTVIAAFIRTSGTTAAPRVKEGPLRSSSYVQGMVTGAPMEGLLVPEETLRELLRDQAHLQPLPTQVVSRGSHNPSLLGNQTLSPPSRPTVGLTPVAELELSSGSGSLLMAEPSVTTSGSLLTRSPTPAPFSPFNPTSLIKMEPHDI
Method in brief: as §1

[6] = biological target: T3, ELK4 (Homo sapiens, UniProt P28324-2 1-405); conditions: protein: recombinant; tags: N-terminal GST; dsDNA, one strand shown
T3 sequence: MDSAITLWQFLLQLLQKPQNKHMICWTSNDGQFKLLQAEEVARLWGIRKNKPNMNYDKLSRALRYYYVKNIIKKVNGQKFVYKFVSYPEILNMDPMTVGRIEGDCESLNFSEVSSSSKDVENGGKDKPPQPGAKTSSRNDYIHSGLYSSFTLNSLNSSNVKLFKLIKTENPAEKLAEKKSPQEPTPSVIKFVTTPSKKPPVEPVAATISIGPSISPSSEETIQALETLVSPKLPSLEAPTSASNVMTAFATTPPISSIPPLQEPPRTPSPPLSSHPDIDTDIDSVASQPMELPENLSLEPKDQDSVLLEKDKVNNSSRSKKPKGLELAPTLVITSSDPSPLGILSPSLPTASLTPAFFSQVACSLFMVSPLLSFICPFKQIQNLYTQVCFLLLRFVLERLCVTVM
Method in brief: as §1

[7] = biological target: T4, ETV2 (Homo sapiens, UniProt O00321 1-342); conditions: protein: recombinant; tags: N-terminal GST; dsDNA, one strand shown
T4 sequence: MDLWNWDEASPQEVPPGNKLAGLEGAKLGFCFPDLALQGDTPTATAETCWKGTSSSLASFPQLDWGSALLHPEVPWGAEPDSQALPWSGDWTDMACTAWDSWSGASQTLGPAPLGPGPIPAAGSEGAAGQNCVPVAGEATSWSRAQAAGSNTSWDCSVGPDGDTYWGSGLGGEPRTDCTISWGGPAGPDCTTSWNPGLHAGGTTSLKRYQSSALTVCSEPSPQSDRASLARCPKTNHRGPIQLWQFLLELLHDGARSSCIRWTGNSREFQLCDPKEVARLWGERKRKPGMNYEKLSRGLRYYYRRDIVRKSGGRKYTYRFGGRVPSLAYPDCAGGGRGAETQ
Method in brief: as §1

[8] = biological target: T5, ELF3 (Homo sapiens, UniProt P78545 1-371); conditions: protein: recombinant; tags: N-terminal GST; dsDNA, one strand shown
T5 sequence: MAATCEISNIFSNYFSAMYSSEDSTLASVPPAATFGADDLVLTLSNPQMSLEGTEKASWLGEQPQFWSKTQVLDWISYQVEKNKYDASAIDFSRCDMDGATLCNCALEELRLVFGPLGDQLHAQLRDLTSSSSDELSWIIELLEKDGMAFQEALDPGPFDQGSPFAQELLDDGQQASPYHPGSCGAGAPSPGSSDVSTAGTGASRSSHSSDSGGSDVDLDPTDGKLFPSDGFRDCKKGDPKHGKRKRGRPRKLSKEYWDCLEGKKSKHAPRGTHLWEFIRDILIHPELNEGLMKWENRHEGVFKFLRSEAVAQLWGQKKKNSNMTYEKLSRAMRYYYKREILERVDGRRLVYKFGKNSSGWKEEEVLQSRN
Method in brief: as §1

[9] = biological target: CRX (Homo sapiens, UniProt O43186 1-299); conditions: protein: recombinant; tags: N-terminal GST; dsDNA, one strand shown
CRX, sequence (O43186 whole entry): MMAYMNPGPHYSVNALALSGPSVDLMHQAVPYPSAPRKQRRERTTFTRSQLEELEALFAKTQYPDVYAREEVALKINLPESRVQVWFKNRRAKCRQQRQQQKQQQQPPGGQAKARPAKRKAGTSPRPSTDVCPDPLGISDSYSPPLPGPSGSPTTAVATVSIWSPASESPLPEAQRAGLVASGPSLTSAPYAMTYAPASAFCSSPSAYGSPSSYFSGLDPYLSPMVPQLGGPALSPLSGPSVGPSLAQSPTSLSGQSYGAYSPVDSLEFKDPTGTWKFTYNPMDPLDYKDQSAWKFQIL
Method in brief: as §1

[10] = biological target: ETV1 (Homo sapiens, UniProt P50549 1-477); conditions: protein: recombinant; tags: N-terminal GST; dsDNA, one strand shown
ETV1, sequence (P50549 whole entry): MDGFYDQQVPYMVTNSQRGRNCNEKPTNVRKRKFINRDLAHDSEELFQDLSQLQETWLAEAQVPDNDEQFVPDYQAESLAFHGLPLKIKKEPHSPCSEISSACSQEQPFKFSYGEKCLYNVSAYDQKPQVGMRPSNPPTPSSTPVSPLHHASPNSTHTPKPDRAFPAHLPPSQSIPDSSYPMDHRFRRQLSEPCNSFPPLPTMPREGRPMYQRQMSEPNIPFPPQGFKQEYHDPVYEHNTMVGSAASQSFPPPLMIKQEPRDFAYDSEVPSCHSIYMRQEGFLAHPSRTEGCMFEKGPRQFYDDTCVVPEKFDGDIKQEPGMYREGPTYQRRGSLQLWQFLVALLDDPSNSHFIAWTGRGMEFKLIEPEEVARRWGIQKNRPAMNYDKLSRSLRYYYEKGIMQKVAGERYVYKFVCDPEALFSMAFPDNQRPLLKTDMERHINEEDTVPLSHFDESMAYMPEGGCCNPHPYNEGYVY
Method in brief: as §1

[11] = biological target: T6, ERF (Homo sapiens, UniProt P50548 1-548); conditions: protein: recombinant; tags: N-terminal GST; dsDNA, one strand shown
T6 sequence: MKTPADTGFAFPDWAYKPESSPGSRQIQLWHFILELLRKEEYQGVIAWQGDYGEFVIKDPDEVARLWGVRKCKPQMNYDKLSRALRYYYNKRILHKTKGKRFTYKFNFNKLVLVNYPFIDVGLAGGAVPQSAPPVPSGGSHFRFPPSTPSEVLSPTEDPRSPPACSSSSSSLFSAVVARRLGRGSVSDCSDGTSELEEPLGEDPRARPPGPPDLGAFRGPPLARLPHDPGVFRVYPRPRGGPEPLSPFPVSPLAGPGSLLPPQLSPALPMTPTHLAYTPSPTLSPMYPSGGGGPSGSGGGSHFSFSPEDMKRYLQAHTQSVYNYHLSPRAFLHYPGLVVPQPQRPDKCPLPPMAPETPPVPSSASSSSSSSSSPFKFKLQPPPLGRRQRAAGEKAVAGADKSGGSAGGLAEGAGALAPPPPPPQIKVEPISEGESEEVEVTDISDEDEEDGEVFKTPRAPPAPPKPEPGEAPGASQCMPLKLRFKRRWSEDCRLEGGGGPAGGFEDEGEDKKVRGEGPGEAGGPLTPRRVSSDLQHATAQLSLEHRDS
Method in brief: as §1

[12] = biological target: T7, ETV3L (Homo sapiens, UniProt Q6ZN32 1-361); conditions: protein: recombinant; tags: N-terminal GST; dsDNA, one strand shown
T7 sequence: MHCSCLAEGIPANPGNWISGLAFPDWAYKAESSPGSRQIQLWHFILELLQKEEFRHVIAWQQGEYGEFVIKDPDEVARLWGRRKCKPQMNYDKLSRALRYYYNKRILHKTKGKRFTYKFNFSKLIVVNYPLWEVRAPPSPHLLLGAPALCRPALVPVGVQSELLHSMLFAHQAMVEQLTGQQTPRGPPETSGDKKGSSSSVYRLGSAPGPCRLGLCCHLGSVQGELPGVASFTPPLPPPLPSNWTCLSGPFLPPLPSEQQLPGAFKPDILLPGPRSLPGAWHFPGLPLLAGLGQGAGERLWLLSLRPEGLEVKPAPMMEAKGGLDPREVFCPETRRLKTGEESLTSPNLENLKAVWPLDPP
Method in brief: as §1

[13] = biological target: T8, ETS2 (Homo sapiens, UniProt P15036 1-469); conditions: protein: recombinant; tags: N-terminal GST; dsDNA, one strand shown
T8 sequence: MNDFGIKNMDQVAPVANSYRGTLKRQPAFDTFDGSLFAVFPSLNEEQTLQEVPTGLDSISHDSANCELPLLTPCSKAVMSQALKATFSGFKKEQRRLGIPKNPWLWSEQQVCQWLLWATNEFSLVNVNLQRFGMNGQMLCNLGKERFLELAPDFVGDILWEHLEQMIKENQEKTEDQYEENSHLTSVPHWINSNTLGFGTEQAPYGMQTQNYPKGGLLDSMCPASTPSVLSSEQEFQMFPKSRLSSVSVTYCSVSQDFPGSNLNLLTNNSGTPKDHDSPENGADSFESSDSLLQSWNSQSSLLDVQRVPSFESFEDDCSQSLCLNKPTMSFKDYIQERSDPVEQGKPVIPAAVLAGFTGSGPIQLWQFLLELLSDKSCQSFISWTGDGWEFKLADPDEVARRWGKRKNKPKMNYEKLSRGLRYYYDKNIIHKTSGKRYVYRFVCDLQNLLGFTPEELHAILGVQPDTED
Method in brief: as §1

[14] = biological target: T9, SPDEF (Homo sapiens, UniProt O95238 1-335); conditions: protein: recombinant; tags: N-terminal GST; dsDNA, one strand shown
T9 sequence: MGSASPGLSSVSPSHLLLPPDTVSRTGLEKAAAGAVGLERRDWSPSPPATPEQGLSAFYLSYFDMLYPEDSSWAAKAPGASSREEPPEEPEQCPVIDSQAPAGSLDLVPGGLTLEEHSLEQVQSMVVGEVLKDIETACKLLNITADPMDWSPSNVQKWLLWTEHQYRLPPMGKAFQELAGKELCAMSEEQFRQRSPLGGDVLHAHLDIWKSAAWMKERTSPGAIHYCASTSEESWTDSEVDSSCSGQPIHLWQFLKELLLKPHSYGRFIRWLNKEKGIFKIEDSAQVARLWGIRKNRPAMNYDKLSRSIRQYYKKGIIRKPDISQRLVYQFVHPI
Method in brief: as §1

[15] = biological target: T10, ETV7 (Homo sapiens, UniProt Q9Y603 1-341); conditions: protein: recombinant; tags: N-terminal GST; dsDNA, one strand shown
T10 sequence: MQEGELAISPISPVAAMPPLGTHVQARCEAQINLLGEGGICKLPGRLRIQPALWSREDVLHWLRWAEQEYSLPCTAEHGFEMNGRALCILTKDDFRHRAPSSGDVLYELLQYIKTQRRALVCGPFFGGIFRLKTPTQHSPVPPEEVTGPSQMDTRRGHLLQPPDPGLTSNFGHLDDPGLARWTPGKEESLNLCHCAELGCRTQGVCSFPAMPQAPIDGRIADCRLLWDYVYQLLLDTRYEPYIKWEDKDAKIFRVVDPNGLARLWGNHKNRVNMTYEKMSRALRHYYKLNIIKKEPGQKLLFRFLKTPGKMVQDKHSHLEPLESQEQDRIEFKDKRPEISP
Method in brief: as §1

[16] = biological target: T11, ELF5 (Homo sapiens, UniProt Q9UKW6-2 1-255); conditions: protein: recombinant; tags: N-terminal GST; dsDNA, one strand shown
T11 sequence: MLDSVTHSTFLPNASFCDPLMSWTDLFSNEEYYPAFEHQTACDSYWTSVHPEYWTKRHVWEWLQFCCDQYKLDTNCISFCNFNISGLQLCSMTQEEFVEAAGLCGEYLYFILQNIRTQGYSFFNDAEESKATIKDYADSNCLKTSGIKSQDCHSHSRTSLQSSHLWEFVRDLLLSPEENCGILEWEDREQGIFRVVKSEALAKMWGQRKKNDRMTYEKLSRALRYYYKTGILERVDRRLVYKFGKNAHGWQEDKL
Method in brief: as §1

[17] = biological target: T12, ETV3 (Homo sapiens, UniProt P41162-2 1-143); conditions: protein: recombinant; tags: N-terminal GST; dsDNA, one strand shown
T12 sequence: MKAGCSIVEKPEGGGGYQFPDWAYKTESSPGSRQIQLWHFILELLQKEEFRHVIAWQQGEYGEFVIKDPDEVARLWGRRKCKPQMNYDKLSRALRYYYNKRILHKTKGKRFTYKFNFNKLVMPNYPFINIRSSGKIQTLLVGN
Method in brief: as §1

[18] = biological target: ETV6 (Homo sapiens, UniProt P41212 1-452); conditions: protein: recombinant; tags: N-terminal GST; dsDNA, one strand shown
ETV6, sequence (P41212 whole entry): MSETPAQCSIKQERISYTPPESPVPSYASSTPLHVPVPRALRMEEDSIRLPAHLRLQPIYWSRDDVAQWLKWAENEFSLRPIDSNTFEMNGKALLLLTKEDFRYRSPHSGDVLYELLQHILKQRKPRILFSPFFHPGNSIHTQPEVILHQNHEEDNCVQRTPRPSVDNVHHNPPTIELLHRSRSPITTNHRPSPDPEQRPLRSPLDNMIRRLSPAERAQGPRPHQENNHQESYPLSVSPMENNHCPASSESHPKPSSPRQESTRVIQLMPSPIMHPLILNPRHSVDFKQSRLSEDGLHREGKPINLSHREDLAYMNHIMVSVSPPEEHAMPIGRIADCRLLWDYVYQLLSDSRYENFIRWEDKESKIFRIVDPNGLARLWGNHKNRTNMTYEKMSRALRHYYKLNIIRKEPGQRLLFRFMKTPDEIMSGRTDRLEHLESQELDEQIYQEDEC
Method in brief: as §1

TAGATG
binding signal [1]: 1.22 fold enrichment (6-mer frequency, TF over GST control) | binding signal [2]: 1.22 fold enrichment (6-mer frequency, TF over GST control) | binding signal [3]: 1.66 fold enrichment (6-mer frequency, TF over GST control) | binding signal [4]: 1.57 fold enrichment (6-mer frequency, TF over GST control) | binding signal [5]: 1.18 fold enrichment (6-mer frequency, TF over GST control) | binding signal [6]: 1.3 fold enrichment (6-mer frequency, TF over GST control) | binding signal [7]: 1.37 fold enrichment (6-mer frequency, TF over GST control) | binding signal [8]: 1.32 fold enrichment (6-mer frequency, TF over GST control) | binding signal [9]: 1.52 fold enrichment (6-mer frequency, TF over GST control) | binding signal [10]: 1.15 fold enrichment (6-mer frequency, TF over GST control) | binding signal [11]: 1.54 fold enrichment (6-mer frequency, TF over GST control) | binding signal [12]: 1.36 fold enrichment (6-mer frequency, TF over GST control) | binding signal [13]: 1.3 fold enrichment (6-mer frequency, TF over GST control) | binding signal [14]: 1.35 fold enrichment (6-mer frequency, TF over GST control) | binding signal [15]: 1.33 fold enrichment (6-mer frequency, TF over GST control) | binding signal [16]: 1.27 fold enrichment (6-mer frequency, TF over GST control) | binding signal [17]: 1.22 fold enrichment (6-mer frequency, TF over GST control) | binding signal [18]: 1.24 fold enrichment (6-mer frequency, TF over GST control)
